Assay outcomes from PubChem.
CHO-K1 Ca antag = nonselective inhibitor or artifact in parental CHO-K1 cells; ATP-induced calcium, Fluo-8 fluorescence; actives 0.6% (n = 360,000); inhibition, % at 3 µM; AID 602250;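 active means inhibition above a per-plate cutoff, the plate's mean sample inhibition plus 3 SD, cut at about 24% in these data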;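 further: 0% = DMSO plus EC80 ATP and 100% = DMSO alone without ATP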
CHRM1 PAM = potentiates human M1 receptor response to acetylcholine. CHO-K1 hM1, Fluo-8 calcium fluorescence, ACh EC20; 0% = ACh EC20, 100% = maximal ACh. activation, % at 3 µM. AID 588819. actives 0.088% (n = 360,000). P11229; in the data active means activation above about 19%, passing the limit was not always enough
Target sequence (P11229 whole entry, looked up): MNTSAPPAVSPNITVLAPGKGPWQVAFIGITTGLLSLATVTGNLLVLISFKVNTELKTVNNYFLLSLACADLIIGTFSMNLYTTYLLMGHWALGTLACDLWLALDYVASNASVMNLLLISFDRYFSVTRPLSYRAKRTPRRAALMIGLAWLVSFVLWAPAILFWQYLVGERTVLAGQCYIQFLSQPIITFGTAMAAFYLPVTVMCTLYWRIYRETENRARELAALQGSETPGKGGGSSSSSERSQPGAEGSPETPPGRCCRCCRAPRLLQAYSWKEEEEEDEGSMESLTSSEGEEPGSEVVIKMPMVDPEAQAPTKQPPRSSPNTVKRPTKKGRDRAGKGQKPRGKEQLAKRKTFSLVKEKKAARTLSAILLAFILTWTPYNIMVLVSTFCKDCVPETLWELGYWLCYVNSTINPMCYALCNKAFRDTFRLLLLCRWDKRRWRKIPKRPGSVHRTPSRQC
M1 PAM parental = nonselective activator or artifact in parental CHO-K1 calcium assay | AID 602247 | actives 0.02% (n = 360,000) | activation, % at 3 µM | ATP EC20, Fluo-8 calcium fluorescence; 0% at ATP EC20, 100% at ATP max;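 active means activation above the run cutoff, the mean activation of all test compounds plus 3 SD, cut at about 40% in these data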;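 further: peak over basal fluorescence ratio in a 140 s read after ATP addition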
M1 ag = activates human CHRM1 receptor | actives 0.33% (n = 360,000) | activation, % at 3 µM | AID 588814 | CHO-K1 hM1, Fluo-8 calcium fluorescence, agonist mode; 0% DMSO, 100% acetylcholine EC100;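 active means activation above the run's mean compound activation plus 3 SD, cut at about 16% in these data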;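 further: peak over basal fluorescence ratio within a 140 s kinetic read after compound addition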
CHRM1 antagonist = blocks human M1 muscarinic receptor; P11229; CHO-K1 hM1, Fluo-8 calcium fluorescence, ACh EC80 antagonist; inhibition, % at 3 µM; actives 1.3% (n = 360,000); AID 588852;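 active means percent inhibition above its own plate's cutoff, namely the mean of that plate's compound wells plus 3 SD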;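 further: peak over basal fluorescence ratio during 140 s after agonist addition; 0% = ACh EC80 plus DMSO and 100% = DMSO alone without agonist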
CHO-K1 Ca ag = nonselective activator or artifact in parental CHO-K1 cells. Fluo-8 calcium fluorescence; scaled to maximal ATP response, vehicle zero. activation, % at 3 µM. actives 0.48% (n = 360,000); in the data active means activation above about 15%;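 further: untransfected CHO-K1 host cells lacking M1 receptor as counterscreen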
Active calls of the source: *. In the library only some 2.3% were active in any assay of this set; here they are far more common.

SMILES	CHO-K1 Ca antag	CHRM1 PAM	M1 PAM parental	M1 ag	CHRM1 antagonist	CHO-K1 Ca ag
O=C(Cn1nc2n(c1=O)-c1ccccc1SC2)N/N=C/c1ccncc1	-2	8	-10	-1	-7	0
CCN(c1ccccc1)S(=O)(=O)c1ccc(NC(=O)c2nc(S(C)(=O)=O)ncc2Cl)cc1	18	-9	-9	1	35	6
Cc1csc(NC(=O)c2ccc(Cn3nc(C)c(Br)c3C)o2)n1	14	-10	4	-2	14	17*
Cn1cc(C(=O)c2ccc(Cl)cc2)cc1-c1nc2ccccc2n1C	3	-14	0	0	24*	9
COC(=O)c1cc(NC(=O)Nc2cccc(Cl)c2)ccc1Cl	24*	-17	-5	4	32*	18*
O=C(Cn1cc([N+](=O)[O-])cn1)NCc1ccccc1	0	2	12	-1	-3	2
CC(C)(C)NS(=O)(=O)c1ccc(CCC(=O)NCc2ccccn2)cc1	-8	6	23	0	-10	2
Cc1c(NC(=O)c2cccc(S(=O)(=O)N(C)c3ccccc3)c2)c(=O)n(-c2ccccc2)n1C	-9	-20	-20	-7	38*	1
O=C(c1ccc(CN2CCOCC2)cc1)N1CCC(Cc2ccccc2)CC1	-6	-1	13	-4	0	1
Cc1cc(-n2cccn2)ccc1CN1CCN(CC(C)C)C(CCO)C1 (stereo not drawn)	-17	-24	16	-7	48*	1
CCOC(=O)C1CCN(C2=C(NS(=O)(=O)c3ccc(Cl)cc3)C(=O)c3ccccc3C2=O)CC1	-4	-14	11	30*	12	1
O=C(O)CN1C(=O)c2cccc(Oc3ccc(Cl)cc3)c2C1=O	30*	-2	-5	1	7	-1
NC(=O)c1ccsc1NC(=O)COC(=O)/C=C/c1ccc([N+](=O)[O-])cc1	-3	-8	1	2	7	12
Nc1nc(N)nc(C2C=CCCC2)n1 (stereo not drawn)	4	15	-11	6	-1	0
CC(C)Nc1nc(NCCN2CCNC2=O)c2sccc2n1	-9	-1	17	-9	-11	0
CNc1snc(C)c1C(=O)OCC(=O)c1ccc(Cl)cc1	16	-15	-8	-1	35*	12
CCOc1ccccc1N1CCN(C(=O)c2cc(S(=O)(=O)N3CCCCC3)ccc2C)CC1	5	-16	-15	-2	31*	6
CCOC(=O)N1CCC(NCCNC(=O)c2cccs2)CC1	4	-12	-1	31*	21	0
COc1cccc(NC(=S)NC2CC(C)(C)NC(C)(C)C2)c1	26*	-6	-11	0	10	0
CC(C)c1cc(CNC(=O)C2CCC(=O)N(CCc3ccc(Cl)cc3)C2)on1 (stereo not drawn)	-15	3	9	-2	-3	0
CC(C)N1CCC(C)(C(=O)Nc2ccccc2Oc2ccccc2)C1 (stereo not drawn)	8	-13	-6	-9	23	0
O=C(COc1ccc(S(=O)(=O)N2CCOCC2)cc1)Nc1ccc(Br)cc1	-5	0	10	-1	-1	6
Cc1ccc(S(=O)(=O)C2(C(=O)N3CCN(c4cc(C)ccc4C)CC3)CC2)cc1	-12	2	8	-2	-6	2
COc1ccc(S(=O)(=O)N2CCC(C(=O)N(C)Cc3ccc(C)o3)CC2)cc1OC	7	5	-18	-3	-8	0
COc1ccc([N+](=O)[O-])cc1NC1CCN(C(=O)c2cccs2)CC1	0	13	22	0	2	2
SMILES	CHO-K1 Ca antag	CHRM1 PAM	M1 PAM parental	M1 ag	CHRM1 antagonist	CHO-K1 Ca ag
CC12CCC(C(=O)N(CC3CO3)C1=O)C2(C)C (stereo not drawn)	-2	9	16	-2	-2	1
CN(C)CCC(=O)N1c2ccccc2Sc2ccc(Cl)cc21	8	-34	10	-13	99*	0
COc1ccc(CCNC(=O)C(=O)c2cn(CC(=O)N3CCCC3)c3ccccc23)cc1	-13	8	7	-3	-16	2
CC1=CC(=O)C(C(C)C)=C/C1=N/OS(=O)(=O)c1ccccc1	50*	-17	-20	5	61*	20*
CCOC(=O)C1CCCN(C(=O)Cc2ccc(OC)c(OC)c2)CC1 (stereo not drawn)	26*	0	-16	3	-2	1
COc1cnc(-c2ccccn2)nc1Oc1ccc(Cl)cc1	24*	9	-6	-2	-5	0
C=CC[C@@H](Cc1ccc(F)cc1)C(=O)OC[C@@H]1CCCN1C(=O)[C@@H](CC=C)CC(=O)N[C@H](CO)Cc1ccccc1	-8	-10	7	-4	18	8
O=C(CSc1nc2c(c(=O)[nH]1)CCC2)Nc1ccccc1Cl	-14	10	17	-2	-15	1
O=c1ccc(-c2ccc(S(=O)(=O)NCC3CCN(Cc4ccccc4F)CC3)s2)n[nH]1	-2	-24	-20	-4	93*	0
COc1cc(C(=S)N2CCOCC2)cc(OC)c1OS(=O)(=O)c1ccc(C)cc1	0	-4	-8	-3	13	0
O=C(NCCN1C(=O)S/C(=C\c2ccc(OC(F)F)cc2)C1=O)[C@@H]1CCCN1C(=O)c1cccs1	9	-5	1	-11	1	21*
C/C(CC(C)C)=N\NC(=O)Nc1ccccc1	-11	7	21	-6	-6	0
N#CCCN1CCN(CCC#N)c2ccccc21	-4	0	-1	0	2	0
O=C(NCC1CCN(Cc2cccc(Cl)c2)CC1)Nc1ccc(Cl)cc1	-1	-2	-8	-4	-2	11
O=C(Nc1cccc(/C=C/c2ccccn2)c1)c1ccc(-n2cncn2)c([N+](=O)[O-])c1	7	-8	-15	1	20*	10
CCOC(=O)c1cnc2c(cnn2C)c1NCCCN(C)C	33*	8	-7	0	-8	0
COc1ccc(NC(=O)c2cccnc2)c(OC)c1	27*	-8	-13	-4	15	0
NS(=O)(=O)c1ccc(NC(=S)Nc2ccc(C(=O)N3CCCCC3)cc2)cc1	10	-7	17	-3	10	16*
Cc1ccccc1C1c2[nH]c3ccccc3c2CCN1Cc1cccn1-c1ncccn1 (stereo not drawn)	-4	-26	-14	-6	66*	0
COc1ccccc1NC(=S)NC(=O)Cc1ccc(Cl)cc1	-3	-6	-14	6	13	0
